For assay [1], the target named is Tyrosine-protein kinase SYK (Homo sapiens) (UniProt P43405). The following applies: at 10 µM.
The target in assay [2] is T1, Mitogen-activated protein kinase kinase kinase 7 (Homo sapiens) (UniProt O43318).
T1 sequence (whole entry): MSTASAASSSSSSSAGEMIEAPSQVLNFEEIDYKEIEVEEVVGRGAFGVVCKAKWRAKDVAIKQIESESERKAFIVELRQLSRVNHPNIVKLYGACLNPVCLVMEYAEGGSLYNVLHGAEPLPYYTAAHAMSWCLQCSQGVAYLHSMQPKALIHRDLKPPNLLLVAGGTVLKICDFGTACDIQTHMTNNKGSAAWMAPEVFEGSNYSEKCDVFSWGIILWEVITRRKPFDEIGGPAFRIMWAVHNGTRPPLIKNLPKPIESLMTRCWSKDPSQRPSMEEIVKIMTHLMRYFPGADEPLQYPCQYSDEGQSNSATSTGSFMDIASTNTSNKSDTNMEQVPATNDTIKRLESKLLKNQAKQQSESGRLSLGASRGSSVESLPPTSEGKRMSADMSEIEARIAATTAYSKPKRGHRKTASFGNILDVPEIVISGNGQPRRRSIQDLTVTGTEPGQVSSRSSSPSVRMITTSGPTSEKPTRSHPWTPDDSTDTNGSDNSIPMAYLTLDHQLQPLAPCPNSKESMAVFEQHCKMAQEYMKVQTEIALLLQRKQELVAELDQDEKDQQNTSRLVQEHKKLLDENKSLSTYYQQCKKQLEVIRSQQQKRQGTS
The conditions noted are these: at 1 µM.

In assay [3] the target is T1, Mitogen-activated protein kinase kinase kinase 7 (Homo sapiens). The following applies: at 10 µM.
Assay [4] has as its target T2, Serine/threonine-protein kinase TAO1 (Homo sapiens) (UniProt Q7L7X3).
T2 sequence (whole entry): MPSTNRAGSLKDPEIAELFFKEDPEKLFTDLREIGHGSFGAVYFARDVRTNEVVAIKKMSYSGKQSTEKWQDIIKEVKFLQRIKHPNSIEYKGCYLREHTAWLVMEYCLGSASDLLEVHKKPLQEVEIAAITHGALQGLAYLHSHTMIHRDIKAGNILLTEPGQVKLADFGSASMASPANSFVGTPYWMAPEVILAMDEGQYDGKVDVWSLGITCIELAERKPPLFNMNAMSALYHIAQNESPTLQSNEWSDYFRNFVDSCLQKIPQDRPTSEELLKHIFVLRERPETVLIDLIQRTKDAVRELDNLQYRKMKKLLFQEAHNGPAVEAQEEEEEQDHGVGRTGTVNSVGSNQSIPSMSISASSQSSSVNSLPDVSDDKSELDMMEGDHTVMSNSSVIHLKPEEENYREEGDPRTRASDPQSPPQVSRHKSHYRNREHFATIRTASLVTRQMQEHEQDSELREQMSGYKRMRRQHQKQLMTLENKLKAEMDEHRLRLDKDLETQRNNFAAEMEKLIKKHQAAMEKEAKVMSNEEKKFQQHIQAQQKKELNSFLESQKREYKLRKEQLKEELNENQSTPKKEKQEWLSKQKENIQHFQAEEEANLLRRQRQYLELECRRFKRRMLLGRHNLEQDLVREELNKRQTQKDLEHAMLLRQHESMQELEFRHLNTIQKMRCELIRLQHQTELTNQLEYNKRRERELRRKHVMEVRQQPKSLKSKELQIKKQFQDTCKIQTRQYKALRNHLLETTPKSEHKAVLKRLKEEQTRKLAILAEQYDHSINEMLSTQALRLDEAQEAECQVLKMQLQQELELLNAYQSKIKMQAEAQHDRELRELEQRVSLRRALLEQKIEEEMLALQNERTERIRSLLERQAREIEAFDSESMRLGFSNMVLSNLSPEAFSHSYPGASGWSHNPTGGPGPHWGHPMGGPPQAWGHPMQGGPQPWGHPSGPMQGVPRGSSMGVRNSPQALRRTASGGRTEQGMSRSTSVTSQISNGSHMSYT
The following applies: at 1 µM.

For assay [5], the target named is T2, Serine/threonine-protein kinase TAO1 (Homo sapiens). The following applies: at 10 µM.
For assay [6], the target named is T3, Serine/threonine-protein kinase TAO2 (Homo sapiens) (UniProt Q9UL54).
T3 sequence (whole entry): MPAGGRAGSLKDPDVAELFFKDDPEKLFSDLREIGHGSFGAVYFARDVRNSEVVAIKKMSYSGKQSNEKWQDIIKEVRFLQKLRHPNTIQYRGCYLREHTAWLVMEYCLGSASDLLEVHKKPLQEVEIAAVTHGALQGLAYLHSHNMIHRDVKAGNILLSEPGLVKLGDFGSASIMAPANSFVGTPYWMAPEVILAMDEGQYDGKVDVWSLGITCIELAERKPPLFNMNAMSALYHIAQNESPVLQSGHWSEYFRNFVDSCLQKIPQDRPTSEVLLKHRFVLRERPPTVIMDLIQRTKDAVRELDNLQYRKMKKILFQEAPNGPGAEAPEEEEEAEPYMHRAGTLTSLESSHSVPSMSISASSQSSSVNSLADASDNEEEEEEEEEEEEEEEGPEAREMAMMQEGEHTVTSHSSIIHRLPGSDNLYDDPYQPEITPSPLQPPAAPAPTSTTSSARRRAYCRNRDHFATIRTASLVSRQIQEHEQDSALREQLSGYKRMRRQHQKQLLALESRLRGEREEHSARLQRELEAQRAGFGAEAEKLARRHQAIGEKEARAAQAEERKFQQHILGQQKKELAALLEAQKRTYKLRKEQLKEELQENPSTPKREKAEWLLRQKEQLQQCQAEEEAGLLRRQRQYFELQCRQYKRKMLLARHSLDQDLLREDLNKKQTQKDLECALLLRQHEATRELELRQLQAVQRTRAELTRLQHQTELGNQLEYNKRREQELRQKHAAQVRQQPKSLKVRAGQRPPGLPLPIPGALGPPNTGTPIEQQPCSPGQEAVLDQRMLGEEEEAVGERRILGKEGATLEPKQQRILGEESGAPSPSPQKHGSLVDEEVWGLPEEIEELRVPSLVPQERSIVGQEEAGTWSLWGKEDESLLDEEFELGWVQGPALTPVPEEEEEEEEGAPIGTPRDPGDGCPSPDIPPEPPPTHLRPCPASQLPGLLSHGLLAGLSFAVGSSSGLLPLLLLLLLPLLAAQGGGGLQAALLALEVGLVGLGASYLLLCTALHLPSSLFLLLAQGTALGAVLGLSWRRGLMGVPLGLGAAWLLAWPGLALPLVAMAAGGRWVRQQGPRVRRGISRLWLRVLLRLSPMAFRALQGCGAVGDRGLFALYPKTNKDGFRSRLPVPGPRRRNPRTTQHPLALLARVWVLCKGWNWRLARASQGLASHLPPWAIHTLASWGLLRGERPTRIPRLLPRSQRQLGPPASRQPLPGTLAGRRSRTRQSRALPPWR
The following applies: at 1 µM.

Assay [7] addresses T3, Serine/threonine-protein kinase TAO2 (Homo sapiens). The following applies: at 10 µM.
The target in assay [8] is T4, Serine/threonine-protein kinase TAO3 (Homo sapiens) (UniProt Q9H2K8).
T4 sequence (whole entry): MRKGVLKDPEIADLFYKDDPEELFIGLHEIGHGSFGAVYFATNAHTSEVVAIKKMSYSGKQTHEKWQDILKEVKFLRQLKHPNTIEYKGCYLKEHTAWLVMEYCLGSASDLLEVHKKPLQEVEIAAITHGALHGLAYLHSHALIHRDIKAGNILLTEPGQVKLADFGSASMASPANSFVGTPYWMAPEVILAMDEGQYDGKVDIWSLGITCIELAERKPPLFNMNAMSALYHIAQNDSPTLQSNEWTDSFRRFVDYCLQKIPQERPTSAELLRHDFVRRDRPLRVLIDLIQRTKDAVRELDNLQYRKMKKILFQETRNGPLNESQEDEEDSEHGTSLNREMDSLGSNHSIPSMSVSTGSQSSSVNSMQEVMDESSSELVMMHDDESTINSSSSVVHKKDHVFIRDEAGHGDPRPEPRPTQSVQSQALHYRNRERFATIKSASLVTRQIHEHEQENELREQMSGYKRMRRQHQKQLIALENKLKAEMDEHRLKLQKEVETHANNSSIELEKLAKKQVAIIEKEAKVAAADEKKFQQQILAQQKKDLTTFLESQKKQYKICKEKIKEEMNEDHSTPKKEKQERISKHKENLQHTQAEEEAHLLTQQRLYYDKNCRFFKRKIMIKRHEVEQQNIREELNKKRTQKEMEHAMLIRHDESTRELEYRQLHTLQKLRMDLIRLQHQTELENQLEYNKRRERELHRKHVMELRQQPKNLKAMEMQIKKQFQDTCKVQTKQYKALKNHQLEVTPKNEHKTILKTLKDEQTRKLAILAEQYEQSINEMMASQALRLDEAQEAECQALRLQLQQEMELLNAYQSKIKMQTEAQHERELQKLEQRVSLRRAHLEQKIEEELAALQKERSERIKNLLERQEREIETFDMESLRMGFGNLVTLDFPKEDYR
The conditions noted are these: at 1 µM.

The target in assay [9] is T4, Serine/threonine-protein kinase TAO3 (Homo sapiens). The following applies: at 10 µM.
Assay [10] deals with T5, Serine/threonine-protein kinase TBK1 (Homo sapiens) (UniProt Q9UHD2).
T5 sequence (whole entry): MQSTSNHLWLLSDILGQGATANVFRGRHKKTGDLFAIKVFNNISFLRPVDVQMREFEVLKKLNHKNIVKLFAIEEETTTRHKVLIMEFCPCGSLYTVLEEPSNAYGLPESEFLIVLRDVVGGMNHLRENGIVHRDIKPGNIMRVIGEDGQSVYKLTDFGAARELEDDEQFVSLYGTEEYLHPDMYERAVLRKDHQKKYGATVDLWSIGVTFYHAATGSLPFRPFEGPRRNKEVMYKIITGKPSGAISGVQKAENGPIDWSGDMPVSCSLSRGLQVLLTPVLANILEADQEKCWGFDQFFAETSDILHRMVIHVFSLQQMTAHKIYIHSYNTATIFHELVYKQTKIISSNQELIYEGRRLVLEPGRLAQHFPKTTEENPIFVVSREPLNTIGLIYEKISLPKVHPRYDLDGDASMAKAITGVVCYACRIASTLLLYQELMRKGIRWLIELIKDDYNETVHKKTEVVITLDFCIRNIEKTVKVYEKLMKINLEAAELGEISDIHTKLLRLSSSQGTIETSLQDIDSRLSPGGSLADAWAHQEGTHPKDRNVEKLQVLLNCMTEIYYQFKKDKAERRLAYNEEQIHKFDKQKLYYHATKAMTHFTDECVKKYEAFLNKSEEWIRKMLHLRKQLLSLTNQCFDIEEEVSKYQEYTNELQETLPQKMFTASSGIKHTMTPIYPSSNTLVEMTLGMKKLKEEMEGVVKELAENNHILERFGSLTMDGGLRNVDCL
The conditions noted are these: at 1 µM.

Turning to `COc1ccc(OC)c2c(=S)c3ccccc3[nH]c12`, the residual activity stood at 96% in [1]; 95% in [2]; 81% in assay [3]; 82% in assay [4]; 91% in [5]; 90% in assay [6]. In addition, the residual activity in [7] came to 87%; in assay [8] it was 96%; in assay [9], 90%; in assay [10], 82%.

Values taken from ChEMBL document CHEMBL2218924, “A broad activity screen in support of a chemogenomic map for kinase signalling research and drug discovery” (Biochem J, 2013).
